Screening data (PubChem)
In the library only some 19% were active in any assay of this set; here they are far more common.
TDP1 cell noCPT: qHTS for Inhibitors of human tyrosyl-DNA phosphodiesterase 1 (TDP1): qHTS in cells in absence of CPT. DT40 Tdp1-/- hTDP1 cells, no CPT, ATP luminescence, 48 h. Potency, µM (titrated, usually from 46.2 µM), inactives show top-dose activity change, negative = growth inhibition, hits mostly inhibitors. hit rate 15% among 420,000; further: potency means the concentration at half of the fitted maximal effect; on the % scale 0 is the no-effect control and ±100 the full control effect; nearly all actives have a fitted effect of over 55% in size
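Growth kinetics read by CellTiter-Glo luminescence after ≥48 hr at 37 °C. Cells: DT40 Tdp1-/- stably carrying human TDP1, 400 per well, compound exposure in the absence of CPT (DMSO vehicle).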
TGFb SMAD3 inh: inhibitors of TGF-b signaling; hit rate 1.2% among 410,000; HepG2 CAGA-GFP TGF-b/SMAD3 reporter, GFP fluorescence, 18 h; TGF-beta stimulated, 500 pg/mL final; Potency, µM (series often up to 46.1 µM), for the others: at the highest dose activity, negative = inhibition, most hits filed as inhibitors; further: potency means the concentration at half of the fitted maximal effect; on the % scale 0 is the no-effect control and ±100 the full control effect; nearly all actives have a fitted effect of over 65% in size
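Cell-based qHTS in HEPG2 carrying a CAGA-GFP Smad reporter; compounds added before 500 pg/mL final TGF-beta, 18 h incubation at 37 degrees C, GFP fluorescence quantified per cell by imaging cytometry.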
IL-1B inflam inh: inflammasome signaling inhibition, IL-1 beta readout; hit rate 4.7% among 360,000; AID 743279; activity change, % at 57.5 µM; THP-1 LPS/ATP IL-1B secretion, AlphaLISA, 16 h; hits give low values; in the data active means activity change below about -50%; inconclusive means mostly about -30% to -49%; further: on the % scale 0 is the no-effect control and ±100 the full control effect
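THP-1 cells pretreated 1 hr with compounds (up to 57.5 uM final), then stimulated with LPS (250 ng/mL final) plus ATP (1.25 mM final); secreted IL-1B measured by AlphaLISA after 16 hr, decreased signal indicating inhibition.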
TDP1 block: inhibitors of human tyrosyl-DNA phosphodiesterase TDP1. hit rate 0.28% among 350,000. Potency, µM (top dose mostly 130 µM), inactives show at the top dose activity change, negative = inhibition, hits mostly inhibitors. recombinant TDP1, AlphaScreen DNA substrate cleavage; further: potency means the concentration at half of the fitted maximal effect; on the % scale 0 is the no-effect control and ±100 the full control effect; nearly all actives have a fitted effect of over 40% in size
Target sequence (Q9NUW8 whole entry, looked up): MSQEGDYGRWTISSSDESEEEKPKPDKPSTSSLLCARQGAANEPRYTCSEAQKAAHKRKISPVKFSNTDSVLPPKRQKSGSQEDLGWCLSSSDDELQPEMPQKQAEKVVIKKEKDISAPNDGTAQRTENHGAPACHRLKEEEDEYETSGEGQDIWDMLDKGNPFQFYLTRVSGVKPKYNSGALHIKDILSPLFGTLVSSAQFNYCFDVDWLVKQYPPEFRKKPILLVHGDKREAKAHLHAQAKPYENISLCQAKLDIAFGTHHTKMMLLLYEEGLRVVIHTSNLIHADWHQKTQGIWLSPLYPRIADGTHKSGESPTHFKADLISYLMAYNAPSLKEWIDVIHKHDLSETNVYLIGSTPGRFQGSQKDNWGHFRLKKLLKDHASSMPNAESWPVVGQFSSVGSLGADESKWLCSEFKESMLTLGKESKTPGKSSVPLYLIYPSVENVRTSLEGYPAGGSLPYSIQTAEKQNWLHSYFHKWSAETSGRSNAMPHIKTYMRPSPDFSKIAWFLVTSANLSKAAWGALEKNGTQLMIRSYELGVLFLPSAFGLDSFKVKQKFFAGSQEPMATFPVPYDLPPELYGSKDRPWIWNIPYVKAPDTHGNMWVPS
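Here, a 5' biotin and 3' phosphotyrosine-FITC DNA oligonucleotide reports Tdp1 activity: intact substrate bridges AlphaScreen beads, while cleavage leaves a 3' phosphate and drops signal. All incubations at room temperature.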
TDP1 cell CPT: growth inhibition of DT40 Tdp1-/-;hTDP1 cells with camptothecin (screen for TDP1 inhibitors); Potency, µM (top dose mostly 46.2 µM), for the others: at the highest dose activity change, negative = growth inhibition, most hits filed as inhibitors; chicken DT40 Tdp1-/-;hTDP1 cells + 20 nM CPT, ATP luminescence, 48 h; AID 686979; hit rate 12% among 420,000; further: potency means the concentration at half of the fitted maximal effect; on the % scale 0 is the no-effect control and ±100 the full control effect; nearly all actives have a fitted effect of over 55% in size
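Chicken DT40 Tdp1-/- cells complemented with human TDP1, 400 cells/well, exposed to compounds plus 20 nM camptothecin for at least 48 h at 37 C; viability read as ATP content by CellTiter-Glo luminescence.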
HepG2 viability: kills HepG2 cells in TGF-b inhibitor counter-screen. HepG2 CAGA-GFP viability, ATP luminescence, 18 h. Potency, µM (top dose mostly 46.1 µM), for the others: at the top dose activity change, negative = cytotoxicity, hits mostly cytotoxic. hit rate 0.76% among 410,000. AID 588856; further: potency means the concentration at half of the fitted maximal effect
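HepG2 CAGA-GFP cells (1000/well, DMEM with 1% FBS) received compound, then TGF-beta at 500 pg/mL final, and were incubated 18 hours at 37 degrees C. Viability was read by CellTiter-Glo luminescence. Media-only wells were set as complete cell-killing and DMSO as no toxicity.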
Active calls of the source: *; ? = inconclusive; · = no result given; [ ] = another dose, or the depositor's remark. Unless noted, the call rests on the fitted dose curve; in most records, active means well fitted curve in the direction sought with a large enough effect; inconclusive means small, poorly fitted or top-dose-only effect, or another doubt; inactive means no such curve, though single readings can be large; an effect the other way counts as inactive or inconclusive.

SMILES | TDP1 cell noCPT | TGFb SMAD3 inh | IL-1B inflam inh | TDP1 block | TDP1 cell CPT | HepG2 viability
O=C1Nc2cc(C(=O)N3CCOCC3)ccc2S/C1=C\c1ccccc1 | 23.1µM* | -23.4% | -24.3 | 2.0% | ? | -20.9%
CC1Cc2cc(S(=O)(=O)CCC(=O)NC3CCCCC3)ccc2N1C(=O)C1CC1 (centres undefined) | -0.1% | 6.7% | 19.9 | 4.4% | ? | 2.8%
CCOC(=O)CNc1ncnc2c1nnn2C | -9.8% | -20.9% | · | 0.0% | 20.2% | -13.6%
C[C@@H]1CN([C@H](C)CO)C(=O)c2cc(NC(=O)Nc3ccc(F)cc3)ccc2O[C@@H](C)CCCCO[C@H]1CN(C)S(=O)(=O)c1ccc(Cl)cc1 | ? | ? | · | · | 25.9µM* | -3.0%
COc1c(O[C@@H]2O[C@H](CO)[C@@H](O)[C@H](O)[C@H]2O)cc2c(c1OC)-c1ccc(SC)c(=O)cc1[C@@H](NC(C)=O)CC2 | -0.9%[21.1 µM] | · | · | · | 12.4%[21.1 µM] | ·
COc1cc([N+](=O)[O-])cc(/C=N/NC(=O)c2cncc(Br)c2)c1O | 18.4µM* | ? | 73.8 | 11.0% | 4.61µM* | -96.5%
Cc1ccc2nc(N(CCN(C)C)C(=O)c3ccc4ccccc4c3)sc2c1 | ? | 7.0% | -22.6 | 11.8% | ? | -30.0%
CCCCNC(=S)NNC(=O)c1csc(C)c1C | ? | -1.3% | -0.2 | 3.5% | ? | 0.1%
O=C(Nc1ccccn1)c1cc2ccccc2o1 | ? | 0.4% | -96.5* | 5.0% | 10.3µM* | 7.94µM*
Cc1cccc(NC(=O)c2cccc(NC(=O)c3ccco3)c2)c1 | -13.0% | 6.5% | -27.2 | · | -25.4% | -7.4%
CCOC(=O)CCN1C(=O)[C@H]2[C@H]3[C@H](O)[C@H](O)C/C(=N/O[C@@H]4O[C@@H](COC(C)=O)[C@@H](OC(C)=O)[C@@H](OC(C)=O)[C@H]4OC(C)=O)[C@H]3CC[C@@H]2C1=O | · | · | · | 2.6%[21 µM] | · | ·
CCN(CC)S(=O)(=O)c1cccc(C(=O)Nc2ccc3c(c2)OCO3)c1 | ? | -7.3% | -4.1 | 4.8% | ? | -1.4%
CCC(C)Sc1ccc([C@@H]2[C@@H]3C(=O)N(C)C(=O)[C@@H]3[C@]3(C(=O)OC)CCCCN23)cc1OC (some centres undefined) | 18.4µM* | 1.3% | -0.2 | -2.5% | ? | -10.8%
Cc1nnc2ccc(-c3cccc(NC(=O)c4ccc(Br)o4)c3)nn12 | 23.1µM* | 3.2% | -65.0* | 4.9% | ? | -34.8%
Cc1cc(=O)n2[nH]c(C)c(-c3ccccc3)c2n1 | ? | -24.7% | 15.6 | -1.9% | -23.0% | -4.4%
OCCN1CCN(c2ncnc3c2c(-c2ccccc2)cn3-c2ccc(F)cc2)CC1 | 25.9µM* | 10.2% | -96.8* | 7.4% | ? | -29.5%
COc1ccc(/C(C)=N/NC(=O)c2ccc(CSc3cccc4cccnc34)cc2)cc1OC | 15.8µM* | 0.0% | -16.1 | 4.1% | ? | -5.7%
O=C(C1CCN(c2nnc(N3CCCC3=O)s2)CC1)N1CCN(Cc2ccc3c(c2)OCO3)CC1 | -26.7% | 22.7% | ? | 0.0% | 1.7% | 2.6%
O=C(Cn1ncc2c3ccccc3n(Cc3ccc(Cl)cc3)c2c1=O)N1CCCCCC1 | 10.3µM* | 8.4% | · | 2.5% | 13µM* | 0.8%
CCC(Oc1ccccc1)C(=O)N[C@@H]1C(=O)N2[C@@H]1SC(C)(C)[C@@H]2C(=O)O (some centres undefined) | 0.4% | · | · | · | 0.3% | ·
CC(=O)Nc1ccc(C(=O)OCCc2ccccc2)cc1 | -14.8% | 13.1% | -17.6 | 1.1% | 1.6% | -8.6%
COc1ccc(-c2csc(NC(=O)CC(NC(C)=O)c3ccccc3)n2)cc1OC (centres undefined) | ? | -21.8% | -26.9 | 79.4µM* | ? | -12.3%
Cc1ccc(N2C(=O)CC(Sc3nc(C)cc(C)n3)C2=O)cc1 (centres undefined) | 8.2µM* | -9.9% | 43.0 | 2.0% | 7.31µM* | -10.9%
O=C(CSc1nnc(-c2ccccc2)c(-c2ccccc2)n1)NCc1ccco1 | 23.1µM* | -5.4% | -6.3 | 12.0%[56.1 µM] | ? | -30.1%
COc1ccc(OC)c(S(=O)(=O)Nc2cc(C)on2)c1 | 31.7% | ? | 25.7 | 4.7% | -2.8% | 3.3%
